Results: paper PMC4336329 (PLoS ONE, 2015)
Hit rate of the full screen: of about 310,000 compounds, about 14,000 (4.5%) showed an effect of 50% or more. Effects have a minus sign here. The full list was thinned out, with strong results kept by preference.

These compounds were tested against human ether-à-go-go-related gene (hERG) potassium channel (human, UniProt Q12809) (assay: primary screen, population patch clamp on CHO cells stably expressing hERG; higher = less effect of the substance).
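Further: peak tail current of the secondary pulse compared with the same well before compound.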

Chain of human ether-à-go-go-related gene (hERG) potassium channel (Q12809 whole entry, looked up): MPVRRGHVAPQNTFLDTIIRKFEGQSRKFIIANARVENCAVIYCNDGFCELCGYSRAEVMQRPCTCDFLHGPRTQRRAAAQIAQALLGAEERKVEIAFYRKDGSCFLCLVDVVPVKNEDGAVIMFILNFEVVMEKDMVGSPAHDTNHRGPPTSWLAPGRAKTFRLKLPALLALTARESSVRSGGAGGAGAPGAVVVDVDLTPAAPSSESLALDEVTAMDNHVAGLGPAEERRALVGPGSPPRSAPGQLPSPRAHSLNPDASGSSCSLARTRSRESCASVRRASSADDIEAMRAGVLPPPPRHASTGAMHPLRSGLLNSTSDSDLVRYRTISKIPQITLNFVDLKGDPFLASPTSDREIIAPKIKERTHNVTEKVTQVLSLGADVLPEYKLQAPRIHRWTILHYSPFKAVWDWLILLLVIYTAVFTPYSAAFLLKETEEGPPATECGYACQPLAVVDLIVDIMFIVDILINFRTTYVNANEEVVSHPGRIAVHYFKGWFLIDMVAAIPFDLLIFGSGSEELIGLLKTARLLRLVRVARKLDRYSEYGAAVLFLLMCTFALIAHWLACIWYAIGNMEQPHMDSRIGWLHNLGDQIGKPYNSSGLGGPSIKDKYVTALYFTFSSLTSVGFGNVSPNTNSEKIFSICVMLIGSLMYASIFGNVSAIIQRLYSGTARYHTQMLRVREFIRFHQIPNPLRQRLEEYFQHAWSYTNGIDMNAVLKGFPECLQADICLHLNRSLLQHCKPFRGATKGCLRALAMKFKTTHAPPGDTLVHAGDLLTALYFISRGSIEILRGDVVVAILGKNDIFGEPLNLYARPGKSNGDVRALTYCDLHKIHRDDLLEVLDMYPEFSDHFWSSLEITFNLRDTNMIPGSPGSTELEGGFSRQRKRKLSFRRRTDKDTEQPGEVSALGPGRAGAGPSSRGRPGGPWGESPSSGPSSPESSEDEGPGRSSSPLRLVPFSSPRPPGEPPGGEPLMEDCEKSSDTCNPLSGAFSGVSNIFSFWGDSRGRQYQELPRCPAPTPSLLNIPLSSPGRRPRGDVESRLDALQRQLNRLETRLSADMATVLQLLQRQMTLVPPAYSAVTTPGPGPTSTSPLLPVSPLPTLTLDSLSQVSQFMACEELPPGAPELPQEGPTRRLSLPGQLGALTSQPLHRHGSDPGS

Row | Structure (SMILES) | hERG current change (%, negative = inhibition) at 10uM [%]
1 | COc1ccc(-c2noc(CCC(=O)NCCCN3CCC(Cc4ccccc4)CC3)n2)cc1 | -80.7
2 | O=C(CSc1nc2ccccc2c(=O)n1-c1ccc(F)c(Cl)c1)Nc1cccc(S(=O)(=O)N2CCOCC2)c1 | 21.8
3 | CCOC(=O)C1CCN(C(c2ccccn2)c2c(C)[nH]c3ccccc23)CC1 (stereo not drawn) | -19.8
4 | Cl.O=C(CN1CCCC1)Nc1ccc(Br)cc1 | -1.25
5 | COc1ccccc1N1CCN(CC(O)COc2ccc(C)c(C)c2)CC1.Cl (stereo not drawn) | -55.9
6 | Fc1ccc2nc(C3CCN(Cc4nc(CC5CC5)no4)CC3)[nH]c2c1 | -51.9
7 | COc1cccc(-c2nc(N3CCN(c4ccccc4)CC3)c3ccccc3n2)c1O | 0.912
8 | COc1ccccc1CNS(=O)(=O)c1c(C)nc2scc(C)n2c1=O | -8.78
9 | O=C1CC(N2CCN(c3ccccn3)CC2)C(=O)N1c1ccc(Cl)cc1 (stereo not drawn) | 4.46
10 | CC(=O)c1ccc(NC(=O)C2C3C=CC(C3=C(c3ccccc3)c3ccccc3)C2C(=O)O)cc1 (stereo not drawn) | 2.53
11 | COCCNC(=O)c1onc(CSc2nc3ccccc3[nH]2)c1C(=O)NCCOC | -14.3
12 | O=c1c(C=NCCN2CCNCC2)c(-c2ccccc2)[nH]n1-c1ccc([N+](=O)[O-])cc1 | -66.4
13 | Cc1c(-c2ccccc2)[n+](=O)c(-c2ccco2)c(C)n1[O-] | 7.02
14 | c1cncc(C2Nc3ccccc3-c3nc4ccccc4n32)c1 (stereo not drawn) | -5.58
15 | CCOC(=O)CC(=O)CSc1nc2c(sc(=S)n2-c2ccc(C)c(C)c2)c(=O)[nH]1 | -10.7
16 | CNC(=O)[C@@]1(Cc2ccccc2)C=C[C@@H](C)N1C(C)=O | 5.07
17 | CC(O)C(O)C(O)C(O)C1NCCS1 (stereo not drawn) | 6.81
18 | CCOC(=O)CN1C(=O)C(Sc2n[nH]c(-c3cccc(C)c3)n2)CCc2ccccc21 (stereo not drawn) | 6.35
19 | COCCNC(=O)c1ccc2c(Cl)c3c(nc2c1)CCC3 | -30.2
20 | CN1CCN(C(=O)/C(=C\c2cccs2)NC(=O)c2cccs2)CC1 | -72.5
21 | COc1ccc(NC(=S)NCc2ccco2)c(OC)c1 | -2.08

Row | Structure (SMILES) | hERG current change (%, negative = inhibition) at 10uM [%]
22 | CC(=O)c1ccc2c(c1)OCCOCCOc1ccccc1OCCOCCO2 | -74.4
23 | CSc1ccccc1NC(=O)CN(C)S(=O)(=O)c1ccc(F)cc1 | -35.2
24 | Cc1cccc(OCC(=O)Nc2ccccc2N2CCN(C)CC2)c1 | -51.2
25 | COc1ccc(-c2nc(CC(=O)O)cs2)cc1 | 6.7
26 | COc1ccc2nc(NC(C)=O)sc2c1 | -4.83
27 | CN1CCC(=NNC(=O)COc2ccc(Cl)cc2)CC1 | 17.4
28 | COc1cccc(NC(=O)c2ccc(NCCCN3CCC(C)CC3)c([N+](=O)[O-])c2)c1 | -56.2
29 | Cc1cccc(-c2cc3nc(C)cc(NCCCN(C)C)n3n2)c1 | -38.1
30 | OCCC1CN(Cc2cccc3nccnc23)CCN1C1CCCC1 (stereo not drawn) | -4.4
31 | CCc1cc2cc3c(cc2nc1SCC(=O)N1CCN(C(=O)c2ccco2)CC1)OCO3 | -28.7
32 | O=C(CN1C(=O)c2ccccc2C1=O)N1CCN(C2c3ccccc3-c3ccccc32)CC1 | -23.1
33 | CCCc1cc(=O)oc2cc(OCC(=O)N3CCC(C(=O)O)(c4ccccc4)CC3)ccc12 | 6.41
34 | N=c1c(C(=O)NC2CCCC2)cc2c(=O)n3ccccc3nc2n1C1CCCCC1 | -79
35 | O=C(NCc1cccs1)c1cc(S(=O)(=O)N2CCOCC2)c(Cl)cc1Cl | -81.6
36 | O=C(Nc1ccc(OC(F)(F)F)cc1)N1CCN(c2ccnc3cc(Cl)ccc23)CC1 | -72.1
37 | Cl.OCCNCc1ccc(OCc2ccc(Cl)cc2Cl)cc1 | -45.8
38 | CCOc1ccc(NC(=O)C(CC)n2nc(C)c3c(C)n(-c4ccccc4)nc3c2=O)cc1 (stereo not drawn) | -30.1
39 | Br.CCc1nnc2n1N=C(c1cccc([N+](=O)[O-])c1)CS2 | -32.1
40 | O=C1[C@@H]2CSCN2C(=O)CN1CCc1cccc(F)c1 | -20.9
41 | CC1CCN(S(=O)(=O)c2ccc3c4c2CC(=O)N4CC(C)S3)CC1 (stereo not drawn) | 7.22
42 | COc1ccc(S(=O)(=O)N2CCCCCC2)cc1C(=O)N(C)Cc1c(F)cccc1Cl | -49.8

Row | Structure (SMILES) | hERG current change (%, negative = inhibition) at 10uM [%]
43 | Cc1ccc(C2=C/C(=C\c3cccnc3)C(=O)O2)cc1 | 30.8
44 | O=C(Nc1ccc(Cl)cc1C(F)(F)F)c1ccccc1 | 8.81
45 | COc1ccc(N2CCN(CCNC(=O)Nc3ccc([N+](=O)[O-])cc3OC)CC2)cc1 | -17.1
46 | CN(C)CCCN(C(=O)CCS(=O)(=O)c1ccccc1)c1nc2cc3c(cc2s1)OCO3.Cl | -60
47 | O=C(NC1CCN(Cc2ccccc2)CC1)C1CCN(S(=O)(=O)c2cccc3nsnc23)CC1 | -23.7
48 | COc1ccccc1OCC(O)CN1CCOCC1 (stereo not drawn) | 15.2
49 | COc1ccc(CN(C)CCc2ccccn2)cc1OC.O=C(O)C(=O)O | -5.06
50 | Cc1cccc(NC(=O)CCn2nc(C)cc2C)c1 | 9.02
51 | O=C(Nc1ccccn1)c1ccc2c(c1)OCCO2 | 11.5
52 | COc1ccccc1-n1cnnc1SC1CCOC1=O (stereo not drawn) | 4.66
53 | Cc1ccc2nc(NC(=O)CSc3nc(=O)n(CCCN(C)C)c4c3CCC4)sc2c1 | -50.2
54 | O=C(NC1CCCCC1)N(Cc1nc2ccccc2c(=O)[nH]1)C1CCCCC1 | 2.79
55 | CC1=C(C)NC(=S)SC1 | 13.9
56 | O=C(O)c1ccc(S(=O)(=O)N2CCCc3ccccc32)cc1 | 19.7
57 | CN(c1ccccc1)c1nc(N)c([N+](=O)[O-])c(Nc2cccc(F)c2)n1 | 24
58 | Cc1cccc(Cn2c(N(C)Cc3ccccc3)nc3c2c(=O)[nH]c(=O)n3C)c1 | -9.99
59 | CC(C)(C)[C@H]1C=C(C(=O)N2CCN(Cc3ccc4c(c3)OCO4)CC2)O[C@@H](OCCCCO)C1 | -23.4
60 | Cc1cc(C(=O)Nc2ncn(Cc3ccc(F)cc3)n2)ccc1[N+](=O)[O-] | -51.7
61 | O=C(CN1C(=O)NC2(CCCCC2)C1=O)N1CCN(S(=O)(=O)c2cccc(F)c2)CC1 | -61.8
62 | C=CCC(=O)OCCCCCCOc1ccc(C(=O)O)cc1 | -3.87
63 | Clc1ccccc1Cc1noc(CN2CCCCC2CCc2ccccn2)n1 (stereo not drawn) | -29.4
